Measurements from ChEMBL document CHEMBL1961873, “Compounds: GSK PKIS; Assays: Nanosyn kinase panel” (2012).

What was measured:
[1] = target: Sphingosine kinase 1 (Homo sapiens) (UniProt Q9NYA1); details: at 1 µM;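 note: mean SPHK1 inhibition value reported from the GSK PKIS kinase panel screen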
[2] = target: T1, Sphingosine kinase 2 (Homo sapiens) (UniProt Q9NRA0); details: at 0.1 µM
T1 sequence (whole entry): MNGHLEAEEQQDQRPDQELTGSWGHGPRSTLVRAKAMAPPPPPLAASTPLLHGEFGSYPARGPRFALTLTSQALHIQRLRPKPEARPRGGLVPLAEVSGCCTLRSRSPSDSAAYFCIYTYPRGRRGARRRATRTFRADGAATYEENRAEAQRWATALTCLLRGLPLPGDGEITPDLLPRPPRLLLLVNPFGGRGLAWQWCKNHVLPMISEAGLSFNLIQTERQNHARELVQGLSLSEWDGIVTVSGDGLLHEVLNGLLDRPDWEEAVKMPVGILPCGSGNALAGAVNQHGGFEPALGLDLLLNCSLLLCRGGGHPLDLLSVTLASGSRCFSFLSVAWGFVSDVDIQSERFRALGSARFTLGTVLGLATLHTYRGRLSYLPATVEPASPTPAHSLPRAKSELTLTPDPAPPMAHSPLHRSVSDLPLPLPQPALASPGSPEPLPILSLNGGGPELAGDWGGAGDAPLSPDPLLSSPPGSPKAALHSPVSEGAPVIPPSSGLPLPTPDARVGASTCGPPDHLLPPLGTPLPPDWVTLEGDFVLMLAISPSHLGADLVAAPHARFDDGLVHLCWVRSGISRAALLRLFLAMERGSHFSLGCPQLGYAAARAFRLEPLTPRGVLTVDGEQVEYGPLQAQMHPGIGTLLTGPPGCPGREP

[3] = target: T1, Sphingosine kinase 2 (Homo sapiens); details: at 1 µM
[4] = target: Casein kinase II subunit alpha (Homo sapiens) (UniProt P68400); details: at 0.1 µM
Sequence of Casein kinase II subunit alpha (Homo sapiens) (P68400 whole entry, looked up): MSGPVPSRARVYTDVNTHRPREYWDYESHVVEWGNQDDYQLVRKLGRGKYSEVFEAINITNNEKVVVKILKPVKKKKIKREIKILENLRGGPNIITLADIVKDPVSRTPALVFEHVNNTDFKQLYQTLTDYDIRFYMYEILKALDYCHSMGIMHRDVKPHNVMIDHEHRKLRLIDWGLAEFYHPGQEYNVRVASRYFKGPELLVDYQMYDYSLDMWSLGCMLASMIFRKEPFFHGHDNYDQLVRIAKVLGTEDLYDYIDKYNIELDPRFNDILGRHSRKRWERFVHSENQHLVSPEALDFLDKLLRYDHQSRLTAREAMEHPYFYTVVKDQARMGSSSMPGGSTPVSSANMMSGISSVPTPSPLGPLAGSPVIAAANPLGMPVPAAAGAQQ

[5] = target: Casein kinase II subunit alpha (Homo sapiens) (UniProt P68400); details: at 1 µM
[6] = target: T2, Inhibitor of nuclear factor kappa-B kinase subunit alpha (Homo sapiens) (UniProt O15111); details: at 0.1 µM
T2 sequence (whole entry): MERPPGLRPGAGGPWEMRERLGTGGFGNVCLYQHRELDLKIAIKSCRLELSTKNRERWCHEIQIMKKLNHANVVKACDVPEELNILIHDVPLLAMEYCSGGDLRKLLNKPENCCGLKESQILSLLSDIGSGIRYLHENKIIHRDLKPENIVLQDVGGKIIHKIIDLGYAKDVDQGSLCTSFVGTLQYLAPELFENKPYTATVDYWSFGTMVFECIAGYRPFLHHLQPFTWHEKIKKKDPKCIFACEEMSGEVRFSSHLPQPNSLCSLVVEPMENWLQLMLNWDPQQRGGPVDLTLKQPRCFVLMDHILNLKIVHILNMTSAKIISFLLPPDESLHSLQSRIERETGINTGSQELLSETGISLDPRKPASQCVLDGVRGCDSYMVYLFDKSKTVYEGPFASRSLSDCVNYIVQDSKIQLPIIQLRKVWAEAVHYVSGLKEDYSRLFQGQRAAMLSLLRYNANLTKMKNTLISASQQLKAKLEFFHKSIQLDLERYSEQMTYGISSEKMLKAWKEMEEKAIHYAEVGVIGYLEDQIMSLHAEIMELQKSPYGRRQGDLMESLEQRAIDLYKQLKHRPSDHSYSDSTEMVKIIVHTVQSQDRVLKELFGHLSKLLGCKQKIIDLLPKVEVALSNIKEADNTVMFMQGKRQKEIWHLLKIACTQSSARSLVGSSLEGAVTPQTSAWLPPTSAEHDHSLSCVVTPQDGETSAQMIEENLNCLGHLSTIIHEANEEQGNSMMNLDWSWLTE

[7] = target: T2, Inhibitor of nuclear factor kappa-B kinase subunit alpha (Homo sapiens); details: at 1 µM
[8] = target: T3, Inhibitor of nuclear factor kappa-B kinase subunit beta (Homo sapiens) (UniProt O14920); details: at 0.1 µM
T3 sequence (whole entry): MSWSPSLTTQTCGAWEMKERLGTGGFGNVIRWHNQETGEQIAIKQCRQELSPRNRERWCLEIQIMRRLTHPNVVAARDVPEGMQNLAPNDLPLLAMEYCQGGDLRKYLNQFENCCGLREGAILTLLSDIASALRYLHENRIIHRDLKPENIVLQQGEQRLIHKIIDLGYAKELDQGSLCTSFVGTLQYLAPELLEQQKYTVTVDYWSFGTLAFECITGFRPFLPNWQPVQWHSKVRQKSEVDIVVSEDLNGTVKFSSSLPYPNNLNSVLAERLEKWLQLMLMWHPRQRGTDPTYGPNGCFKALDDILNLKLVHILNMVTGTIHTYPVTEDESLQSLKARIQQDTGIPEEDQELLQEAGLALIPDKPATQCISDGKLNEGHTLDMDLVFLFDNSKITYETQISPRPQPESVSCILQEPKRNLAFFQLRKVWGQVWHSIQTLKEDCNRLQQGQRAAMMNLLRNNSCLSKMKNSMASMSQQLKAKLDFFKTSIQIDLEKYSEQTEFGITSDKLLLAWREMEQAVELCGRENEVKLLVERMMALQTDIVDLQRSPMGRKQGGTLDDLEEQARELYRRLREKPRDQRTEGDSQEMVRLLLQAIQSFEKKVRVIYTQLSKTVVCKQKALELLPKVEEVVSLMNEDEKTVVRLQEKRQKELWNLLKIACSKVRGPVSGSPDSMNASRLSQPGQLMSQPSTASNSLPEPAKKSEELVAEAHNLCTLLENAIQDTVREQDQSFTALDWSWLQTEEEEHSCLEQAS

[9] = target: T3, Inhibitor of nuclear factor kappa-B kinase subunit beta (Homo sapiens); details: at 1 µM
[10] = target: T4, Inhibitor of nuclear factor kappa-B kinase subunit epsilon (Homo sapiens) (UniProt Q14164); details: at 0.1 µM
T4 sequence (whole entry): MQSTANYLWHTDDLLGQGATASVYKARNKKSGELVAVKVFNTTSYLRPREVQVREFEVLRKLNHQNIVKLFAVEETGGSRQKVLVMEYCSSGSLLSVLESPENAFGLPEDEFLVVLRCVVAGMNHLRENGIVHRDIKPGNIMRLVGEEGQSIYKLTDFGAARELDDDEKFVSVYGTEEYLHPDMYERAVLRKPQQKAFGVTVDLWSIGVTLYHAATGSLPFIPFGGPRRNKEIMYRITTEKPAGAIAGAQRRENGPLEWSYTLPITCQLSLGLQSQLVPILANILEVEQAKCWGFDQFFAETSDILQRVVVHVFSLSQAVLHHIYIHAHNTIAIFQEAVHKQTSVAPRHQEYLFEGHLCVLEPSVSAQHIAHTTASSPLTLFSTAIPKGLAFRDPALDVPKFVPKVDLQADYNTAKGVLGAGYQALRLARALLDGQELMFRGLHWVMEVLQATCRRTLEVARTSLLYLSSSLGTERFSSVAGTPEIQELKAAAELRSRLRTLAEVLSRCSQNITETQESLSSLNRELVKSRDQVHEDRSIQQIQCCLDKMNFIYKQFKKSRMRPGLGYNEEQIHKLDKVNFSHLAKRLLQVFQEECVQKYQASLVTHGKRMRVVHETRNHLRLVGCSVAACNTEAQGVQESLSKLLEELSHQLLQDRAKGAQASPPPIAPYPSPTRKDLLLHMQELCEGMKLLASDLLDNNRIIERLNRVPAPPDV

[11] = target: T4, Inhibitor of nuclear factor kappa-B kinase subunit epsilon (Homo sapiens); details: at 1 µM
[12] = target: T5, Serine/threonine-protein kinase Nek1 (Homo sapiens) (UniProt Q96PY6); details: at 0.1 µM
T5 sequence (whole entry): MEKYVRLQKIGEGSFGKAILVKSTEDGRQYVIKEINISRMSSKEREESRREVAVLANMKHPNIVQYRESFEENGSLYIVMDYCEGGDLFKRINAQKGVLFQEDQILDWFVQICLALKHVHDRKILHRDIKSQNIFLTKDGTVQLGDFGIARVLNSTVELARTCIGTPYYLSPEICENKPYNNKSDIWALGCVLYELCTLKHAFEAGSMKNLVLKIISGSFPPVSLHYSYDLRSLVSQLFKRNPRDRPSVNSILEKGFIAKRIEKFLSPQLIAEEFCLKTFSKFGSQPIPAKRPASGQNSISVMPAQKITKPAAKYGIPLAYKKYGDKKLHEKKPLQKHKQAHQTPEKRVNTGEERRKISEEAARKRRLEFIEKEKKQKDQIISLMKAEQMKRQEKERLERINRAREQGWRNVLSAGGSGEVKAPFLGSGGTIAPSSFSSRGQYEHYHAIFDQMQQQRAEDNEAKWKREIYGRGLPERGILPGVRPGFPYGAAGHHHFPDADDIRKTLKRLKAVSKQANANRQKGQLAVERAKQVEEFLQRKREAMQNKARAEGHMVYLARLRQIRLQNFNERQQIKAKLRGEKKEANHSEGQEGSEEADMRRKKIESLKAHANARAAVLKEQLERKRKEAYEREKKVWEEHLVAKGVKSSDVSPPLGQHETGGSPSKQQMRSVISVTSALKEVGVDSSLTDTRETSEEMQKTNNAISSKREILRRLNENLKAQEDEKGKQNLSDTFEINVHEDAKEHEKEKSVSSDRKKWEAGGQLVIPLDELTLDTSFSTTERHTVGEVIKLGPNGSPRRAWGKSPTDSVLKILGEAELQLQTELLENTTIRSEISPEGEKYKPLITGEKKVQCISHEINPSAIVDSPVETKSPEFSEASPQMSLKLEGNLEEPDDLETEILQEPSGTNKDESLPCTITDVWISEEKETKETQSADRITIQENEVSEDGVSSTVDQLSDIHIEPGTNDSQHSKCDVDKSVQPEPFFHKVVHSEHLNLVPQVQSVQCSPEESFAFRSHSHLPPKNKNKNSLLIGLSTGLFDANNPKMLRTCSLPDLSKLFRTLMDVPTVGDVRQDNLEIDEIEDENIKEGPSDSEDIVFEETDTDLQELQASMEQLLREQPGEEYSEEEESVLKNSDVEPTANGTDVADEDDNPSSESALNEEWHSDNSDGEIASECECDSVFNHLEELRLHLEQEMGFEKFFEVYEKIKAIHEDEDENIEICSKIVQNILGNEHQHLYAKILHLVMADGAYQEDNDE

[13] = target: T5, Serine/threonine-protein kinase Nek1 (Homo sapiens); details: at 1 µM
[14] = target: T6, Serine/threonine-protein kinase Nek2 (Homo sapiens) (UniProt P51955); details: at 0.1 µM
T6 sequence (whole entry): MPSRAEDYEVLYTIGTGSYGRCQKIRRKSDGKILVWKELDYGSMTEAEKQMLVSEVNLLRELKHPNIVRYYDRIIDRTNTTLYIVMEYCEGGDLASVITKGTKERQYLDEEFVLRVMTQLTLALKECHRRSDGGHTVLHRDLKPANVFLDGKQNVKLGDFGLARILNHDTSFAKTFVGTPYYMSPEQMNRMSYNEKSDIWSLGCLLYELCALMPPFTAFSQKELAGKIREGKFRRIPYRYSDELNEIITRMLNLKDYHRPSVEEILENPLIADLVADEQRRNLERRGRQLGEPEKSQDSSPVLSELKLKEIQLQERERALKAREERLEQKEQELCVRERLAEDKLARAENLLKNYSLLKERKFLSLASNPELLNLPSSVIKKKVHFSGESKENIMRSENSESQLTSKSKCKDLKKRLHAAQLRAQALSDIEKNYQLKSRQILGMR

[15] = target: T6, Serine/threonine-protein kinase Nek2 (Homo sapiens); details: at 1 µM
[16] = target: Serine/threonine-protein kinase Nek6 (Homo sapiens) (UniProt Q9HC98); details: at 0.1 µM
Sequence of Serine/threonine-protein kinase Nek6 (Homo sapiens) (Q9HC98 whole entry): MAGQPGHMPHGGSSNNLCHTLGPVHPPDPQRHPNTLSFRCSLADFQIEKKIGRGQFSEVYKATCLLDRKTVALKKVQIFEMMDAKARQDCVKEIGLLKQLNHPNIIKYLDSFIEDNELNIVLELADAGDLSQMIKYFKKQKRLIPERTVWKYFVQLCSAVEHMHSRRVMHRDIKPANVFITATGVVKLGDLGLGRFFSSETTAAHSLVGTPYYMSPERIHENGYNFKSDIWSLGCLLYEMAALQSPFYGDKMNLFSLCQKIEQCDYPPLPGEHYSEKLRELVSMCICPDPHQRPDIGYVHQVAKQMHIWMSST

[17] = target: Serine/threonine-protein kinase Nek6 (Homo sapiens) (UniProt Q9HC98); details: at 1 µM
[18] = target: Serine/threonine-protein kinase Nek7 (Homo sapiens) (UniProt Q8TDX7); details: at 0.1 µM
Sequence of Serine/threonine-protein kinase Nek7 (Homo sapiens) (Q8TDX7 whole entry, looked up): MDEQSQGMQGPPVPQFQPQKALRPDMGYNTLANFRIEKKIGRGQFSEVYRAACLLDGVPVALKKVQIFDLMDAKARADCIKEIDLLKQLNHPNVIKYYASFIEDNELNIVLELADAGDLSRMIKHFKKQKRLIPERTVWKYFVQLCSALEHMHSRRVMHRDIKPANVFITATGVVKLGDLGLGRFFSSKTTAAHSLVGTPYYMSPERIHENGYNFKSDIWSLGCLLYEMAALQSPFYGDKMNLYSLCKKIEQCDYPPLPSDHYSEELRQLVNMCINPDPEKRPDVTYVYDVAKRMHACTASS

[19] = target: Serine/threonine-protein kinase Nek7 (Homo sapiens) (UniProt Q8TDX7); details: at 1 µM
[20] = target: T7, Serine/threonine-protein kinase Nek9 (Homo sapiens) (UniProt Q8TD19); details: at 0.1 µM;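 note: reported value is the mean percent inhibition of NEK9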
T7 sequence (whole entry): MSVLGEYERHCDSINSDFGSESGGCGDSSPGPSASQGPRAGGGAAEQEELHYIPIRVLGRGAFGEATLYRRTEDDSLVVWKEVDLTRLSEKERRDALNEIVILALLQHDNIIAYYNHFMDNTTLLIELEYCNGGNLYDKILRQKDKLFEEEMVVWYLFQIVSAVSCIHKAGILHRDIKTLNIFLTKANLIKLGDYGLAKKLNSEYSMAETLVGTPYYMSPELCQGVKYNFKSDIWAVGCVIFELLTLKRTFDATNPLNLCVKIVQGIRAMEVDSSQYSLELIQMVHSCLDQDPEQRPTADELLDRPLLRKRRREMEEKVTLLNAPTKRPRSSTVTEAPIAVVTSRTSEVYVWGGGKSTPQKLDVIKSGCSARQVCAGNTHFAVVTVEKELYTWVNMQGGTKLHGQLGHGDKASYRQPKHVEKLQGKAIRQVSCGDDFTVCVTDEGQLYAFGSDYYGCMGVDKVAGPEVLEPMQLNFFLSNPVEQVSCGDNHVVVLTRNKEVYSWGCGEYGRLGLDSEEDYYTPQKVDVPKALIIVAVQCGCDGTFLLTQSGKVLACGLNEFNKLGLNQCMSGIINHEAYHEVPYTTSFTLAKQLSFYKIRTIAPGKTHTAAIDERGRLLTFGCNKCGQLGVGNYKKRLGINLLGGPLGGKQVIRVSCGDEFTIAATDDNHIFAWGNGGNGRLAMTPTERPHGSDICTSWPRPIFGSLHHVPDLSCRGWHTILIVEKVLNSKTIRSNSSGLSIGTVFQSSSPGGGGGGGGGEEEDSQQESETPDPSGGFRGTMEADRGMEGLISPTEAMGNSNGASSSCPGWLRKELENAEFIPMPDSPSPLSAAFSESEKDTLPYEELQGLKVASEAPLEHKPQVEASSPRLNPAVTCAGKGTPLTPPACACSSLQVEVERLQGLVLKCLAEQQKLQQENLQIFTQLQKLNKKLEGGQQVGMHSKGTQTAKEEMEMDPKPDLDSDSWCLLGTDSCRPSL

Sequence of Sphingosine kinase 1 (Homo sapiens) (Q9NYA1 whole entry): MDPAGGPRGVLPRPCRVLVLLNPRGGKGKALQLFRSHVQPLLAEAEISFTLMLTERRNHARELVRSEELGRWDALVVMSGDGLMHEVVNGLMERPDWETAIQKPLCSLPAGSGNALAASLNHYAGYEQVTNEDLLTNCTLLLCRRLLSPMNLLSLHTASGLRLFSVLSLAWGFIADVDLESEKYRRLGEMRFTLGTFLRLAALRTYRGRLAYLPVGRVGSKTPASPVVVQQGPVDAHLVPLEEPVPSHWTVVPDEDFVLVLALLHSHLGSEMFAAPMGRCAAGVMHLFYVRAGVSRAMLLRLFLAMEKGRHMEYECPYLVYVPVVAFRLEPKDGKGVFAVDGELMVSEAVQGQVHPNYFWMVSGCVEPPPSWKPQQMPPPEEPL

`Cc1cccc(-c2n[nH]cc2-c2ccc3ncccc3n2)n1` gave an inhibition [1] of -1.51%, an inhibition [2] of 0.61% and an inhibition [3] of 0.2%. It also gave an inhibition [4] of 1.46%, an inhibition [5] of 4.82% and an inhibition [6] of 2.07%. It also gave an inhibition [7] of 5.93%, an inhibition [8] of 0.87% and an inhibition [9] of 0.63%. The inhibition [10] was 0.62%, the inhibition [11] was 2.37% and the inhibition [12] was 2.07%. For the same compound, the inhibition [13] was 2.35%, the inhibition [14] was 1.59% and the inhibition [15] was 1.08%. It also gave an inhibition [16] of 1.75%, an inhibition [17] of 3.64% and an inhibition [18] of 2.98%. The inhibition [19] was 1.74% and the inhibition [20] was 1.6%.
